Among the data in PubChem BioAssay (NCATS) are Potency values, retold here.

Activity calls are given as the source filed them. The rule behind the calls is not given here. A value given as a limit tells only on which side of the number the result lay.
Potency is the fitted concentration of half-maximal effect.

For this experiment, the system named is HIV-1 nucleocapsid protein NCp7 (binding to TG oligonucleotide). Put plainly: HIV Nucleocapsid (AID 346).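 Note: potency is for inhibitors that block NC binding and lower polarization.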 To be noted: HIV-1 NC / fluorescein-TGTGTGTG probe, fluorescence polarization. In outline: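 Fluorescence polarization binding of 100 nM HIV-1 NC to 10 nM fluorescein-labelled TG4xF oligonucleotide. Buffer was Hepes pH 7.5 with 250mM NaCl, 1uM ZnCl2, TCEP and 2-mercaptoethanol. Compounds were incubated 1 hr at room temperature before the read.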
(Fluorescence polarisation rises when a labelled molecule tumbles more slowly, as on binding a larger partner.)
Take `COc1cccc(-c2nc(NCCc3c[nH]c4ccc(OC)cc34)c3ccccc3n2)c1`: the Potency was > 20 µM (inactive).
On to `COCCn1c(=O)c(-c2ccc(Cl)cc2)nc2cnc(Oc3ccc(OC)cc3)nc21`, for which the Potency was > 20 µM (inactive).
In the case of `O=C(c1cccc(F)c1)N1CCC2(CCCN(C(c3ccccc3)c3ccccc3)C2)CC1`, the Potency was > 20 µM (inactive).
On to `COCCn1c(=O)c(C)nc2cnc(OCc3ccccc3)nc21`, for which the Potency was > 20 µM (inactive).
Regarding `N#CCCn1c(=O)c(-c2cccs2)nc2cnc(N3CCOCC3)nc21`, the Potency was 4.26 µM (active).
`O=C(c1cc(C(F)(F)F)cc(C(F)(F)F)c1)N1CCC2(CC1)CN(c1ccccn1)C2`: the Potency was > 20 µM (inactive).
For the compound `Cc1nc2cnc(N3CCOCC3)nc2n(Cc2ccc(F)cc2)c1=O`, the Potency was > 20 µM (inactive).
For `CC(C)NC(=O)N1CCCC2(CCN(C(=O)c3cc(C(F)(F)F)cc(C(F)(F)F)c3)CC2)C1`, the Potency is > 20 µM (inactive).
Under `CN1CCN(c2ncc3nc(-c4cn(C)c5ccccc45)c(=O)n(-c4ccccc4)c3n2)CC1` stands > 4 µM (inactive); under `CN(Cc1ccco1)c1ccnc(-c2cccnc2)n1`, > 20 µM (inactive).
In the case of `O=C(c1csnn1)N1CCC2(CC1)CN(c1ccccc1)C2` it was > 20 µM (inactive).
For the compound `O=C(c1ccco1)N1CCC2(CC1)CN(c1cccc(-c3ccccc3)c1)C2`, the Potency is > 20 µM (inactive).
On to `Clc1ccccc1-c1nccc(-n2ccnc2)n1`, for which the Potency is > 20 µM (inactive).
Turning to `COc1ncc2nc(C)c(=O)n(-c3ccccc3)c2n1`, the Potency was > 20 µM (inactive).
Take `O=C(c1cccc(F)c1)N1CCC2(CCCN(c3ccc(-c4ccccc4)cc3)C2)CC1`: the Potency was > 20 µM (inactive).
Regarding `COc1ncc2nc(-c3ccc(Cl)cc3)c(=O)n(Cc3cccs3)c2n1`, the Potency is > 20 µM (inactive).
As for `N#Cc1cccc(NC(=O)N2CC[C@@]3(CCCNC3)C2)c1`, the Potency is > 20 µM (inactive).
Under `CCNc1ncc2ncc(=O)n(Cc3cccs3)c2n1` stands > 20 µM (inactive); under `Cc1cccc(CNc2cc(-c3c(C)noc3C)ncn2)c1`, > 20 µM (inactive).
Regarding `CC(C)NC(=O)N1CC2(CCN(C(=O)c3ccncc3)CC2)C1`, the Potency is > 20 µM (inactive).
Turning to `O=c1c(-c2ccccc2)nc2cnc(N3CCOCC3)nc2n1CCc1ccccc1`, the Potency was > 20 µM (inactive).
Regarding `Cc1ccccc1-c1cncnc1NCCN1CCOCC1`, the Potency was > 20 µM (inactive).
Consider `O=C(c1ccco1)N1CCC[C@@]2(CCN(c3ncccn3)C2)C1`, for which the Potency is > 20 µM (inactive).
Under `O=C(c1csnn1)N1CCC2(CC1)CCN(C(c1ccccc1)c1ccccc1)CC2` stands > 20 µM (inactive); under `COCCn1c(=O)c(-c2ccc(F)cc2)nc2cnc(N(C)C)nc21`, > 20 µM (inactive).
In the case of `CC(C)NC(=O)N1CC[C@@]2(CCCN(C(=O)Oc3ccccc3)C2)C1`, the Potency is > 20 µM (inactive).
In the case of `CC(C)CN1CCC2(CC1)CCN(C(=O)c1ccncc1)CC2` it was > 20 µM (inactive).
For `O=c1c(-c2ccc(F)cc2)nc2cncnc2n1C1CC1`, the Potency is > 20 µM (inactive).
`O=c1c(-c2ccc(Cl)cc2)nc2cnc(Nc3ccccc3)nc2n1C[C@H]1CCCO1`: the Potency is 0.219 µM (active).
In the case of `COC(=O)N1CCC[C@@]2(CCN(c3ccccc3)C2)C1` it was > 20 µM (inactive); in that of `N#Cc1cccc(-c2cc(NCc3cccnc3)ncn2)c1`, > 20 µM (inactive); in that of `COc1cccc(-c2nc(NCCN3CCOCC3)c3ccccc3n2)c1`, > 20 µM (inactive).
Turning to `Cc1noc(C)c1C(=O)N1CCC2(CC1)CN(c1ccccn1)C2`, the Potency was > 20 µM (inactive).
With `Cn1c(=O)c(-c2ccc(Cl)cc2)nc2cnc(N3CCOCC3)nc21`, the Potency is > 20 µM (inactive).
For the compound `Cc1noc(C)c1C(=O)N1CCC2(CCCN(c3ccncc3)C2)CC1`, the Potency was > 20 µM (inactive).
In the case of `COC(=O)N1CCC2(CC1)CCN(c1cccc(-c3ccccc3)c1)CC2` it was > 20 µM (inactive).
In the case of `COc1ccc(Oc2ncc3nc(-c4ccc(F)cc4)c(=O)n(Cc4cccs4)c3n2)cc1`, the Potency is > 20 µM (inactive).
As for `O=C(c1ccncc1)N1CCC2(CC1)CCN(c1ccc(-c3ccccc3)cc1)CC2`, the Potency was > 20 µM (inactive).
Under `O=C(Nc1cccc(F)c1)N1CC[C@@]2(CCCN(C(=O)c3cc(C(F)(F)F)cc(C(F)(F)F)c3)C2)C1` stands > 20 µM (inactive); under `Cn1cccc1C(=O)N1CCC2(CCN(Cc3ccccc3)CC2)CC1`, > 20 µM (inactive).
